Results published in PubChem BioAssay AID651949 (Broad Institute, 2012).
Results with a measured potency or affinity are listed apart. The source made the active and inactive calls.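 How the source made its calls: active means compounds lowering cell ATP signal whose fitted half-maximal concentration is at most twice the top tested dose; inconclusive means flat curve with 30 to 70% signal loss, or poor fit; inactive means the rest.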

Test: HEK293T cell cytotoxicity, dose response, cytotoxicity control, CellTiter-Glo luminescence, dry powder, set 6 (AID 651949)
Details: HEK293T viability, CellTiter-Glo ATP luminescence, 48 h; series mostly up to 26 µM

| SMILES | outcome |
| --- | --- |
| O=S(=O)(Cc1ccccc1)c1nnc(-c2ccccc2)o1 | inactive |
| c1ccc(-c2nnc(SCc3cccnc3)o2)cc1 | inactive |
| Fc1ccc(Cn2cc(CSc3nnc(-c4ccc(F)cc4)o3)nn2)cc1 | inactive |
| Clc1ccccc1-c1nnc(SCc2ccccc2)o1 | inactive |
| N#Cc1ccc(CSc2nnc(-c3ccccc3)o2)cc1 | inactive |
| c1ccc(CSc2nnc(-c3ccco3)o2)cc1 | inactive |
| Cc1cccc(CSc2nnc(-c3ccc(Cl)cc3)o2)n1 | inactive |
| c1ccc(CSc2nnc(-c3ccc(-c4ccccc4)cc3)o2)cc1 | inactive |
| COc1ccc(CSc2nnc(-c3ccc(Cl)cc3)o2)nc1 | inactive |
| Fc1cccc(-c2nnc(SCc3ccccc3)o2)c1 | inactive |
| Fc1ccc(-c2nnc(SCc3cn(Cc4ccccc4)nn3)o2)cc1 | inactive |
| c1ccc(CSc2nnc(Cc3ccccc3)o2)cc1 | inactive |
| Cc1cccc(CSc2nnc(-c3ccccc3)o2)c1 | inactive |
| c1ccc(CSc2nnc(-c3ccncc3)o2)nc1 | inactive |
| FC(F)(F)Oc1cccc(CSc2nnc(-c3ccccc3)o2)c1 | inactive |
| c1ccc(CSc2nnc(-c3ccncc3)o2)cc1 | inactive |
| N#Cc1cccc(-c2nnc(SCc3ccccc3)o2)c1 | inactive |
| FC(F)(F)c1ccc(CSc2nnc(-c3ccccc3)o2)cc1 | inactive |
| Fc1ccccc1CSc1nnc(-c2ccccc2)o1 | inactive |
| CS(=O)(=O)c1ccccc1CSc1nnc(-c2ccccc2)o1 | inactive |

| SMILES | outcome |
| --- | --- |
| FC(F)(F)c1ccc(-c2nnc(SCc3ccccc3)o2)cc1 | inactive |
| CC(C)c1nnc(SCc2ccccc2)o1 | inactive |
| O=C(Cc1ccccc1)C(C(=O)c1nnc(-c2ccccc2)o1)c1ccccc1 (centres undefined) | inactive |
| Cc1ccc(-c2nnc(SCc3ccccn3)o2)cc1 | inactive |
| c1ccc(Sc2nnc(-c3ccccc3)o2)cc1 | inactive |
| COc1ccccc1-c1nnc(SCc2ccccc2)o1 | inactive |
| Clc1ccccc1CSc1nnc(-c2ccccc2)o1 | inactive |
| c1ccc(CSc2nnc(-c3cccs3)o2)cc1 | inactive |
| CC1(O)CN(CCSc2nnc(-c3ccccc3)o2)C1 | inactive |
| N#Cc1ccccc1CSc1nnc(-c2ccccc2)o1 | inactive |
| FC(F)(F)Oc1ccccc1-c1nnc(SCc2ccccc2)o1 | inactive |
| c1ccc(CSc2nnc(-c3cscn3)o2)cc1 | inactive |
| c1ccc(Cn2cc(CSc3nnc(C4CCCC4)o3)nn2)cc1 | inactive |
| CS(=O)(=O)c1ccc(-c2nnc(SCc3ccccc3)o2)cc1 | inactive |
| CSc1nnc(-c2ccccc2)o1 | inactive |
| Clc1cccc(-c2nnc(SCc3ccccc3)o2)c1 | inactive |
| Cc1cccc(-c2nnc(SCc3ccccc3)o2)c1 | inactive |
| c1ccc(-c2nnc(SCc3ncco3)o2)cc1 | inactive |
| Fc1ccc(Cn2cc(CSc3nnc(C4CCCC4)o3)nn2)cc1 | inactive |
